Measurements: PubChem BioAssay (NCATS)
Records with an inconclusive call do not appear. A call without a number means that no potency is given here. Calls of active or inactive are those of the source. Unless noted, calls follow the shape of the dose curve; as a rule, active = well fitted curve in the direction sought with a large enough effect; inconclusive = small, poorly fitted or top-dose-only effect, or another doubt; inactive = no such curve, though single readings can be large; an effect the other way counts as inactive or inconclusive.

How the values were obtained:
[1] = target: Arylsulfatase A (Homo sapiens) (UniProt P15289); test: qHTS screen for enhancers of Arylsulfatase A (ASA1): LOPAC Validation Assay (AID 720538)
Sequence of Arylsulfatase A (Homo sapiens) (P15289 whole entry, looked up): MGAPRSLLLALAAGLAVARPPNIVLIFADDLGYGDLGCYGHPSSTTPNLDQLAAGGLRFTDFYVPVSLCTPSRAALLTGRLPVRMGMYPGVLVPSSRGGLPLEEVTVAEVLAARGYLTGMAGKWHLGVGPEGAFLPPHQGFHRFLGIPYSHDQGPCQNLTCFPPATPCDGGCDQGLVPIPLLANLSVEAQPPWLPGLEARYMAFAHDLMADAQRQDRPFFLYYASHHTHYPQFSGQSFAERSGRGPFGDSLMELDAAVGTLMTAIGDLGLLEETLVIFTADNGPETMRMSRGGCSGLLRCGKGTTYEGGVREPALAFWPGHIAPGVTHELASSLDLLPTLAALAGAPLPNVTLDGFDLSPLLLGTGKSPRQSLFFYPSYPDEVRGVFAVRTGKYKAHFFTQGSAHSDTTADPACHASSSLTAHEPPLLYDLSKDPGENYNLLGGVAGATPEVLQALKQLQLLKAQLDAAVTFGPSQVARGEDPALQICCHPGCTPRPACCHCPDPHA
In short: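 MLD patient fibroblasts (SV40, ASA-I179S), 1536-well; adhere 6 hrs; cpd 48h, 37 degree C, 5% CO2; pNCS 0.5mM final in lysis buffer, 14h RT; stop 1N NaOH final; fluor. Ex525/Em598.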

[2] = qHTS for Activators of Parkin Expression: LOPAC Validation Assay (NLuc Reporter) (AID 720572)
In short: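 Parkin promoter-driven FLuc/NLuc neuronal reporter cells; 24 h plating, 7-pt dose response, 24 h at 37 C/5% CO2; FLuc then NanoLuc reagent, 10 min each, luminescence; DMSO/positive control normalized.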

[3] = qHTS for Activators of Parkin Expression: LOPAC Validation Assay (FLuc Reporter) (AID 720573)
In short: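 Cells seeded, 24 h; compounds pinned, 7-pt dose response; 24 h at 37 C/5% CO2; volume reduced; FLuc reagent 10 min RT; luminescence read. Normalization: DMSO = 0, positive control = 100%.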

[4] = target: T1, Hexokinase-4 (Homo sapiens) + Glucokinase regulatory protein (Homo sapiens) (UniProt P35557+Q14397); test: qHTS assay for inhibitors of recombinant human GCK-GKRP interaction: Diaphorase-coupled assay (AID 743205)
T1 sequence (P35557 whole entry, looked up): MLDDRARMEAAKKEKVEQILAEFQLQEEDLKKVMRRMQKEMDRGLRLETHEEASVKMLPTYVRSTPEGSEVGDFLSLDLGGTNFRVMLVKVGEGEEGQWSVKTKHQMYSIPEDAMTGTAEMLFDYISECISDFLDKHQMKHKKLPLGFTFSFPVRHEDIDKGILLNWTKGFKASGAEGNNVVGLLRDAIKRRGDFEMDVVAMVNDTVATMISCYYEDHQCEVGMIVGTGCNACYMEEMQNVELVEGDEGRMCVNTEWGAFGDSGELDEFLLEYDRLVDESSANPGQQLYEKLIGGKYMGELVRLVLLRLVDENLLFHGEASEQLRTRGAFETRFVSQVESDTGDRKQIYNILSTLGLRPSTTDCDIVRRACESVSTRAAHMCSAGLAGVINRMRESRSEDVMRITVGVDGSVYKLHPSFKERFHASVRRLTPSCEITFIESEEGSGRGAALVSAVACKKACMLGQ
T1 sequence (Q14397 whole entry, looked up): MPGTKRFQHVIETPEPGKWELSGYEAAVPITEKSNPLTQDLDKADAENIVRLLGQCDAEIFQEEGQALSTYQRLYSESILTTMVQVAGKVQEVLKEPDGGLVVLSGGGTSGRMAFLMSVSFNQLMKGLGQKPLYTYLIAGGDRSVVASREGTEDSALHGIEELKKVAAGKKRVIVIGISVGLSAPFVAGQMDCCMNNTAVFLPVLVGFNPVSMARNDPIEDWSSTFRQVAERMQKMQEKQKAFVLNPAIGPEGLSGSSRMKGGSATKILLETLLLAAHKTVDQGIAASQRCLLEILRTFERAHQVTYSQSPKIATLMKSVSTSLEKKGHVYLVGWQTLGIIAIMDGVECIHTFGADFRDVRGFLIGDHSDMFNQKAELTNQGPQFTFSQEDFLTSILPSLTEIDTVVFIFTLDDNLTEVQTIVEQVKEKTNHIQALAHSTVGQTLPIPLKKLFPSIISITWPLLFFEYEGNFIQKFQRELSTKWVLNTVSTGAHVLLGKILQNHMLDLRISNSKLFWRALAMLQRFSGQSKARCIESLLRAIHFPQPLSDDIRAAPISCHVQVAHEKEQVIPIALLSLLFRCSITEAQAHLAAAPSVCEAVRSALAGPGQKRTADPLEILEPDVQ
In short: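 25 mM Hepes pH 7.6, 5 mM glucose, 0.4 mM ATP, 4 U/ml G6PDH; 10 nM each GST-GCK/FLAG-GKRP. Kinetic fluorescence read, 1/min × 30 min. Normalized: DMSO ± enzyme = max/min.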

[5] = target: T1, Hexokinase-4 (Homo sapiens) + Glucokinase regulatory protein (Homo sapiens); test: qHTS assay for inhibitors of recombinant human GCK-GKRP interaction: ADP-Glo assay (AID 743206)
In short: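 GST-GCK and FLAG-GKRP (15 nM each in the dispensed mix, with 2 uM S6P) react with 0.4 mM ATP and 5 mM glucose (final) in Hepes pH 7.6 for 60 min at room temperature. ADP is measured by ADP-Glo luminescence.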

[6] = target: T1, Hexokinase-4 (Homo sapiens) + Glucokinase regulatory protein (Homo sapiens); test: qHTS assay for inhibitors of recombinant human GCK-GKRP interaction: HTRF assay (AID 743207)
In short: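 5 nM GST-GCK + 5 nM FLAG-GKRP + 2 uM S6P, pH 7.1 buffer (25 mM Hepes, 2 mM MgCl2, 25 mM KCl, 1 mM DTT, Tween/BSA); pin-transferred cpd; anti-FLAG XL665/anti-GST K; 60 min RT; HTRF.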

[7] = qHTS Assay for Identifying Gametocytocidal Compounds (AID 743244); also: potency is read from the fitted curve at half-maximal effect;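 as to max response: actives lower the fluorescent signal which means gametocytes are killed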; conditions: P. falciparum 3D7 stage III-V gametocytes, alamarBlue, 72 h; max response: stronger effect = lower value
In short: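 Compounds are pinned into medium, gametocytes (stage III–V, 3D7, 20,000 cells/well) added, and plates held 72 h at 37 °C in 5% CO2. AlamarBlue follows for 24 h before fluorescence reading.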

[8] = qHTS profiling of the MIPE4 collection as inhibitors of Plasmodium falciparum (3D7) proliferation (AID 743344; call rule not given here); conditions: P. falciparum 3D7 in erythrocytes, SYBR Green DNA fluorescence, 72 h; at 28.5 µM (top of the series)
In short: (§1)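 Erythrocytes infected with P. falciparum (0.3% parasitemia, 2.5% hematocrit) incubated with compounds 72 h at 37 C, 5% CO2. Lysis with saponin/Triton buffer containing SYBR Green I, overnight at room temperature in the dark; DNA fluorescence (485/535 nm) normalised to 0.29 uM artemisinin and DMSO.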

[9] = qHTS profiling for inhibitors of Plasmodium falciparum (3D7) proliferation (AID 743322);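 also: infected erythrocytes exposed to compound for 72 h before lysis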; conditions: P. falciparum 3D7 proliferation; at 28.7 µM (top of the series)
In short: as §1

[10] = qHTS profiling for inhibitors of Plasmodium falciparum (DD2) proliferation (AID 743323; call rule not given here); conditions: lower = more inhibition; at 28.7 µM (top of the series)
In short: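 Parasite proliferation measured via DNA-dye fluorescence, as uninfected erythrocytes lack DNA. Cultures at 0.3% parasitemia and 2.5% hematocrit incubated 72 h with compound; signal scaled between vehicle and 0.29 uM artemisinin wells.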

[11] = qHTS profiling for inhibitors of Plasmodium falciparum (HB3) proliferation (AID 743324); conditions: Plasmodium falciparum HB3 blood-stage proliferation; at 28.7 µM (top of the series)
In short: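 P. falciparum HB3 grown in erythrocytes (0.3% parasitemia, 2.5% hematocrit final) with compound for 72 h at 37 C, 5% CO2. Parasite DNA detected by SYBR Green after saponin/triton lysis overnight; normalized to 0.29 uM artemisinin and DMSO.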

[12] = qHTS for compounds that reverse cellular toxicity of Amyloid beta (A-beta) peptide in yeast: LOPAC Validation Assay (AID 720559)
In short: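 Medium dispensed, compounds pinned, A-beta yeast suspension added; plates held at 30 C for 48 hr; absorbance measured at 600 nm to gauge growth; values scaled between DMSO and FeCl3/clioquinol (equimolar) controls.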

[13] = qHTS assay for small molecule agonists of the antioxidant response element (ARE) signaling pathway measured by Nrf2-dependant transcriptional activity - cell viability counter screen (AID 720653; active = well fitted curve in the direction sought with a large enough effect in the repeat runs; an effect the other way counts as inactive or inconclusive); conditions: ARE-bla HepG2 viability, CellTiter-Glo ATP luminescence, 16 h; stronger effect = lower value
In short: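 Cytotoxicity counter screen: intracellular ATP quantified by CellTiter-Glo luminescence in the same ARE-bla HepG2 plates, after 16 h compound exposure and a 2 h beta-lactamase substrate step.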

[14] = qHTS assay for cell viability of HEK293 cells (AID 743288); conditions: ATP luminescence (CellTiter-Glo), 18 h; max response: stronger effect = lower value; also: nearly all actives have a fitted effect of over 50% in size
In short: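 HEK293 parental, 2,000 cells/well; ≥5 h pre-incubation 37 C; pintool compound addition; 18 h, 37 C; CellTiter-Glo 30 min RT; luminescence read.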

[15] = qHTS assay for cell viability of the p53RE-bla HCT-116 cell line (AID 743292); also: nearly all actives have a fitted effect of over 55% in size
In short: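 CellSensor p53RE-bla HCT-116 cells, 4,000/well, preincubated 5 h at 37 C, then exposed to compounds in DMSO for 16 h at 37 C. Viability read as CellTiter-Glo luminescence (intracellular ATP) after 30 min at room temperature.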

CCC1(O)CC2CN(CCc3c([nH]c4ccccc34)[C@@](C(=O)OC)(c3cc4c(cc3OC)N(C=O)C3[C@]45CCN4CC=C[C@@](CC)([C@@H](OC(C)=O)[C@]3(O)C(=O)OC)[C@H]45)C2)C1 (some centres undefined)
Potency [1]: inactive
Potency [2]: inactive
Potency [3]: inactive
Potency [4]: inactive
Potency [5]: inactive
Potency [6]: inactive

C=C1C[C@@]23CC[C@H]4[C@@](C)(CCC[C@@]4(C)C(=O)O)[C@@H]2CC[C@]1(O)C3
Potency [1]: inactive
Potency [2]: inactive
Potency [4]: inactive
Potency [5]: inactive
Potency [6]: inactive
max response [7]: 31.3% (inactive)

N[C@H]1CONC1=O
Potency [1]: inactive
Potency [4]: inactive
Potency [5]: inactive
Potency [6]: inactive
max response [7]: 7.19% (inactive)

CCCCCCCCCCC/C=C\C(C)(C)/C=C\CCCC(=O)O
Potency [1]: inactive
Potency [2]: inactive
Potency [3]: inactive
Potency [4]: inactive
Potency [5]: inactive
Potency [6]: inactive
max response [7]: 11.6% (inactive)

NC1CONC1=O (centres undefined)
Potency [1]: inactive
Potency [4]: inactive
Potency [5]: inactive
Potency [6]: inactive
max response [7]: 13.9% (inactive)
parasite growth, % of DMSO control [8]: 94.2%

N#CC(C#N)=C(N)/C(C#N)=C/c1ccc(O)cc1
Potency [1]: inactive
Potency [2]: inactive
Potency [3]: inactive
Potency [4]: inactive
Potency [5]: inactive
Potency [6]: inactive
max response [7]: 11.4% (inactive)

CCCn1c(=O)c2c(ncn2C)n(CCC)c1=O
Potency [1]: inactive
Potency [2]: inactive
Potency [3]: inactive
Potency [4]: inactive
Potency [5]: inactive
Potency [6]: inactive
max response [7]: 12.3% (inactive)

Cc1cccc(C)c1OCC(N)C(C)C (centres undefined)
Potency [1]: inactive
Potency [2]: inactive
Potency [3]: inactive
Potency [4]: inactive
Potency [5]: inactive
Potency [6]: inactive
Potency [7]: 23.5 µM (active)
remaining parasite growth % (stronger effect = lower value) [9]: -0.502%
activity, percent of control [10]: -0.0581%
remaining proliferation (% of control), lower = more inhibition [11]: -0.0097%

CCc1ccc2c(-c3cccc(Cl)c3)nc(=O)n(CC)c2n1
Potency [1]: inactive
Potency [2]: inactive
Potency [3]: inactive
Potency [4]: inactive
Potency [5]: inactive
Potency [6]: inactive
max response [7]: 15.8% (inactive)

CCCCCCCCCCCCCCSCC(=O)O
outcome [12]: inactive
Potency [2]: inactive
Potency [3]: inactive
max response [13]: 2.74% (inactive)
Potency [4]: inactive
Potency [5]: inactive
max response [7]: 30.8% (inactive)
max response [14]: -15% (inactive)
Potency [15]: inactive

CC(N)(Cc1ccc(O)cc1)C(=O)O (centres undefined)
Potency [1]: inactive
Potency [4]: inactive
Potency [5]: inactive
Potency [6]: inactive
max response [7]: -28.2% (inactive)

OC[C@H]1O[C@H](n2cnc3c(N[C@H]4CCC[C@@H]4O)ncnc32)[C@H](O)[C@@H]1O
Potency [1]: inactive
Potency [2]: inactive
Potency [4]: inactive
Potency [5]: inactive
Potency [6]: inactive
max response [7]: 20.9% (inactive)

COC(=O)[C@H](NC(=O)c1cc(-c2ccccc2)nc2ccccc12)c1ccccc1
Potency [1]: inactive
Potency [3]: inactive
Potency [4]: inactive
Potency [5]: inactive
Potency [6]: inactive
max response [7]: 9.97% (inactive)

O=C(O)/C=C/c1cnc[nH]1
Potency [1]: inactive
Potency [2]: inactive
Potency [3]: inactive
Potency [4]: inactive
Potency [5]: inactive
max response [7]: 8.66% (inactive)

CN1CC(O)C(O)C(O)C1CO (centres undefined)
Potency [1]: inactive
Potency [2]: inactive
Potency [4]: inactive
Potency [5]: inactive
Potency [6]: inactive
max response [7]: 11.6% (inactive)

c1ccc(C(NCc2cccnc2)(c2ccccc2)c2ccccc2)cc1
Potency [1]: inactive
Potency [2]: inactive
Potency [3]: inactive
Potency [4]: inactive
Potency [5]: inactive
Potency [6]: inactive
max response [7]: 16.7% (inactive)

Cc1nc(N=Nc2ccc(S(=O)(=O)O)cc2S(=O)(=O)O)c(COP(=O)(O)O)c(C=O)c1O
Potency [1]: inactive
Potency [2]: inactive
Potency [4]: inactive
Potency [5]: inactive
Potency [6]: inactive
max response [7]: 14.8% (inactive)
parasite growth, % of DMSO control [8]: 98.1%

CN1CCCC1CCOC(C)(c1ccccc1)c1ccc(Cl)cc1 (centres undefined)
Potency [1]: inactive
Potency [2]: inactive
Potency [4]: inactive
Potency [5]: inactive
Potency [6]: inactive

Nc1ncnc2c1ncn2C1CCCC1
Potency [1]: inactive
Potency [2]: inactive
Potency [3]: inactive
Potency [4]: inactive
Potency [5]: inactive
Potency [6]: inactive
max response [7]: 29.2% (inactive)

Nc1ccc(-c2ccc3ccccc3n2)cc1
Potency [1]: inactive
Potency [2]: inactive
Potency [4]: inactive
Potency [5]: inactive
Potency [6]: inactive
max response [7]: 11.1% (inactive)

C=CCN1CCc2cc(O)c(O)cc2C(c2ccccc2)C1 (centres undefined)
Potency [1]: inactive
Potency [2]: inactive
Potency [3]: inactive
Potency [4]: inactive
Potency [5]: inactive
Potency [6]: inactive

C=CC[C@H](N)C(=O)O
Potency [1]: inactive
Potency [2]: inactive
Potency [4]: inactive
Potency [5]: inactive
Potency [6]: inactive
max response [7]: 18.7% (inactive)

O=c1oc(Cl)c(Cl)c2ccccc12
Potency [1]: inactive
Potency [2]: inactive
Potency [4]: inactive
Potency [6]: inactive
max response [7]: 31% (inactive)

NC1CCN(O)C1=O (centres undefined)
Potency [1]: inactive
Potency [2]: inactive
Potency [3]: inactive
Potency [4]: inactive
Potency [5]: inactive
Potency [6]: inactive
max response [7]: 19.4% (inactive)

O=C(O)/C(=C/c1c(C(=O)O)[nH]c2cc(Cl)cc(Cl)c12)c1ccccc1
Potency [1]: inactive
Potency [2]: inactive
Potency [3]: inactive
Potency [4]: inactive
Potency [5]: inactive
Potency [6]: inactive
max response [7]: 2.21% (inactive)

S=C(S)N1CCCC1
Potency [1]: inactive
Potency [2]: inactive
Potency [3]: inactive
Potency [4]: inactive
Potency [5]: inactive
Potency [6]: inactive

CC(C)[C@@H]1CC[C@@H](C)C[C@@H]1P(=O)(c1ccccc1)c1ccccc1
outcome [12]: inactive
Potency [2]: inactive
Potency [3]: inactive
Potency [4]: inactive
Potency [5]: inactive
Potency [6]: inactive
max response [7]: 7.79% (inactive)

O=C(O)C1CCNCC1
outcome [12]: inactive
Potency [2]: inactive
Potency [3]: inactive
Potency [4]: inactive
Potency [5]: inactive
Potency [6]: inactive
max response [7]: 10.6% (inactive)

NC(Cc1cccc(-c2ccccc2CP(=O)(O)O)c1)C(=O)O (centres undefined)
outcome [12]: inactive
Potency [2]: inactive
Potency [3]: inactive
Potency [4]: inactive
Potency [5]: inactive
Potency [6]: inactive
max response [7]: 13.4% (inactive)
